Where “and” joins values, the source holds several entries; their conditions need not be identical. Equal entries are not always repeated. The campaign covered roughly 5,500 compounds. About 2,000 (36%) were called active. Not shown: some 18% with an inconclusive outcome. No stated cut-off is given here; in the data, active means normalized growth mostly below about 0.91 (no sharp cut-off); inconclusive means no clear call, values can overlap the other calls; inactive means mostly above about 0.92. The list shows a part of the results. A structure can be active in one record and inactive in another.
Test: chemical genetic growth profiling, strain panel (AID 1159580);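 further: tested at 20 µM; growth read once vehicle control cultures reached saturation at 30 °C; 1 = growth at the plate median or of vehicle wells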
Conditions: growth OD

Measured: normalized growth

CCN(CC)CCCC(C)Nc1c2ccc(Cl)cc2nc2ccc(OC)cc12 (stereo unspecified)
0.743 (active) and 0.988 (inactive): S. cerevisiae deletion strains, locus YNL128W, strain TEP1, stronger effect = lower value
active: S. cerevisiae deletion strains, locus YJR075W, strain HOC1, stronger effect = lower value 0.813 | S. cerevisiae deletion strains, locus YKL009W, strain mrt4, stronger effect = lower value 0.863 | S. cerevisiae deletion strains, locus YKL085W, strain MDH1 (second series), stronger effect = lower value 0.93 | S. cerevisiae deletion strains, locus YKL085W, strain MDH1, stronger effect = lower value 0.93 | S. cerevisiae deletion strains, locus YKL190W, strain CNB1, stronger effect = lower value 0.79 | S. cerevisiae deletion strains, locus YKR001C, strain vps1, stronger effect = lower value 0.616 | S. cerevisiae deletion strains, locus YLL001W, strain dnm1, stronger effect = lower value 0.902 | S. cerevisiae deletion strains, locus YLR058C, strain SHM2, stronger effect = lower value 0.524 | S. cerevisiae deletion strains, locus YLR102C, strain apc9, stronger effect = lower value 0.855 | S. cerevisiae deletion strains, locus YLR113W, strain HOG1, stronger effect = lower value 0.741 | S. cerevisiae deletion strains, locus YLR268W, strain sec22, stronger effect = lower value 0.717 | S. cerevisiae deletion strains, locus YLR330W, strain CHS5, stronger effect = lower value 0.883 | S. cerevisiae deletion strains, locus YLR342W, strain FKS1 (second series), stronger effect = lower value 0.632 | S. cerevisiae deletion strains, locus YML032C, strain rad52, stronger effect = lower value 0.544 | S. cerevisiae deletion strains, locus YML124C, strain tub3, stronger effect = lower value 0.858 | S. cerevisiae deletion strains, locus YMR223W, strain ubp8, stronger effect = lower value 0.508 | S. cerevisiae deletion strains, locus YNL067W, strain RPL9B, stronger effect = lower value 0.703 | S. cerevisiae deletion strains, locus YNL153C, strain GIM3, stronger effect = lower value 0.819 | S. cerevisiae deletion strains, locus YNL183C, strain NPR1, stronger effect = lower value 0.644 | S. cerevisiae deletion strains, locus YNL233W, strain BNI4, stronger effect = lower value 0.756 | S. cerevisiae deletion strains, locus YNL307C, strain MCK1, stronger effect = lower value 0.622 | S. cerevisiae deletion strains, locus YNL322C, strain KRE1, stronger effect = lower value 0.794 | S. cerevisiae deletion strains, locus YNR052C, strain pop2, stronger effect = lower value 0.821 | S. cerevisiae deletion strains, locus YOL012C, strain htz1 2.88 [resistant] | S. cerevisiae deletion strains, locus YOL147C, strain pex11, stronger effect = lower value 0.6 | S. cerevisiae deletion strains, locus YOR061W, strain CKA2, stronger effect = lower value 0.71 | S. cerevisiae deletion strains, locus YOR069W, strain VPS5, stronger effect = lower value 0.848 | S. cerevisiae deletion strains, locus YOR144C, strain elg1, stronger effect = lower value 0.776 | S. cerevisiae deletion strains, locus YOR184W, strain ser1, stronger effect = lower value 0.59 | S. cerevisiae deletion strains, locus YOR231W, strain MKK1, stronger effect = lower value 0.686 | S. cerevisiae deletion strains, locus YOR290C, strain snf2, stronger effect = lower value 0.8 | S. cerevisiae deletion strains, locus YOR316C, strain cot1, stronger effect = lower value 0.751 | S. cerevisiae deletion strains, locus YPL055C, strain LGE1, stronger effect = lower value 0.746 | S. cerevisiae deletion strains, locus YPL241C, strain CIN2, stronger effect = lower value 0.914 | S. cerevisiae deletion strains, locus YPL256C, strain CLN2, stronger effect = lower value 0.797 | S. cerevisiae deletion strains, locus YPR167C, strain met16, stronger effect = lower value 0.866 | S. cerevisiae deletion strains, strain wtn01, stronger effect = lower value 0.665 | S. cerevisiae strains, strain wild type, stronger effect = lower value 0.755
inactive: S. cerevisiae deletion strains, locus YKL068W, stronger effect = lower value 1 | S. cerevisiae deletion strains, locus YKL160W, strain elf1, stronger effect = lower value 0.931 | S. cerevisiae deletion strains, locus YKR026C, strain gcn3, stronger effect = lower value 1.04 | S. cerevisiae deletion strains, locus YKR091W, strain srl3, stronger effect = lower value 1.02 | S. cerevisiae deletion strains, locus YLL026W, stronger effect = lower value 1.02 | S. cerevisiae deletion strains, locus YLL041C, strain sdh2, stronger effect = lower value 1.03 | S. cerevisiae deletion strains, locus YLR027C, strain aat2, stronger effect = lower value 0.964 | S. cerevisiae deletion strains, locus YLR039C, strain RIC1, stronger effect = lower value 0.949 | S. cerevisiae deletion strains, locus YLR221C, strain rsa3, stronger effect = lower value 0.993 | S. cerevisiae deletion strains, locus YLR258W, strain gsy2, stronger effect = lower value 0.954 | S. cerevisiae deletion strains, locus YLR262C, strain YPT6 (second series), stronger effect = lower value 0.992 | S. cerevisiae deletion strains, locus YLR262C, strain YPT6, stronger effect = lower value 0.945 | S. cerevisiae deletion strains, locus YLR320W, strain mms22, stronger effect = lower value 0.973 | S. cerevisiae deletion strains, locus YLR342W, strain FKS1, stronger effect = lower value 1.01 | S. cerevisiae deletion strains, locus YLR357W, strain rsc2, stronger effect = lower value 1.07 | S. cerevisiae deletion strains, locus YLR370C, strain arc18, stronger effect = lower value 0.955 | S. cerevisiae deletion strains, locus YLR371W, strain rom2, stronger effect = lower value 0.93 | S. cerevisiae deletion strains, locus YLR384C, strain iki3, stronger effect = lower value 1.04 | S. cerevisiae deletion strains, locus YLR418C, strain cdc73, stronger effect = lower value 0.959 | S. cerevisiae deletion strains, locus YML016C, strain PPZ1, stronger effect = lower value 1.01 | S. cerevisiae deletion strains, locus YML120C, strain ndi1, stronger effect = lower value 0.995 | S. cerevisiae deletion strains, locus YMR058W, strain fet3, stronger effect = lower value 0.961 | S. cerevisiae deletion strains, locus YMR078C, strain ctf18, stronger effect = lower value 0.954 | S. cerevisiae deletion strains, locus YMR125W, strain sto1, stronger effect = lower value 0.989 | S. cerevisiae deletion strains, locus YMR129W, stronger effect = lower value 1.04 | S. cerevisiae deletion strains, locus YMR205C, strain PFK2, stronger effect = lower value 0.973 | S. cerevisiae deletion strains, locus YMR231W, strain pep5, stronger effect = lower value 1.02 | S. cerevisiae deletion strains, locus YMR263W, strain SAP30, stronger effect = lower value 0.948 and 0.979 | S. cerevisiae deletion strains, locus YMR307W, strain GAS1, stronger effect = lower value 1.15 and 0.985 | S. cerevisiae deletion strains, locus YNL071W, strain lat1, stronger effect = lower value 1.02 | S. cerevisiae deletion strains, locus YNL175C, strain NOP13, stronger effect = lower value 0.992 | S. cerevisiae deletion strains, locus YNL197C, strain WHI3, stronger effect = lower value 1 | S. cerevisiae deletion strains, locus YNL209W, strain ssb2, stronger effect = lower value 0.985 | S. cerevisiae deletion strains, locus YNL224C, strain SQS1, stronger effect = lower value 0.959 | S. cerevisiae deletion strains, locus YNL248C, strain rpa49, stronger effect = lower value 1.01 | S. cerevisiae deletion strains, locus YNL250W, strain rad50, stronger effect = lower value 0.952 | S. cerevisiae deletion strains, locus YNL271C, strain bni1, stronger effect = lower value 1.02 | S. cerevisiae deletion strains, locus YNL298W, strain CLA4, stronger effect = lower value 1 | S. cerevisiae deletion strains, locus YNL322C, strain KRE1 (second series), stronger effect = lower value 1.01 | S. cerevisiae deletion strains, locus YNR049C, strain mso1, stronger effect = lower value 1.04 | S. cerevisiae deletion strains, locus YOL006C, strain TOP1, stronger effect = lower value 0.847 | S. cerevisiae deletion strains, locus YOR001W, strain rrp6, stronger effect = lower value 0.966 | S. cerevisiae deletion strains, locus YOR070C, strain gyp1, stronger effect = lower value 0.985 | S. cerevisiae deletion strains, locus YOR080W, strain dia2, stronger effect = lower value 1.03 | S. cerevisiae deletion strains, locus YOR083W, strain WHI5 (second series), stronger effect = lower value 0.955 | S. cerevisiae deletion strains, locus YOR083W, strain WHI5, stronger effect = lower value 0.97 | S. cerevisiae deletion strains, locus YOR106W, strain vam3, stronger effect = lower value 0.916 | S. cerevisiae deletion strains, locus YOR136W, strain idh2, stronger effect = lower value 0.928 | S. cerevisiae deletion strains, locus YOR265W, strain rbl2, stronger effect = lower value 1.02 | S. cerevisiae deletion strains, locus YOR270C, strain vph1, stronger effect = lower value 0.996 | S. cerevisiae deletion strains, locus YPL051W, strain arl3, stronger effect = lower value 0.961 | S. cerevisiae deletion strains, locus YPL078C, strain atp4, stronger effect = lower value 0.936 | S. cerevisiae deletion strains, locus YPL106C, strain sse1, stronger effect = lower value 0.984 | S. cerevisiae deletion strains, locus YPL240C, strain hsp82, stronger effect = lower value 0.998 | S. cerevisiae deletion strains, locus YPR119W, strain clb2, stronger effect = lower value 0.946 | S. cerevisiae deletion strains, locus YPR141C, strain kar3, stronger effect = lower value 1.04 | S. cerevisiae deletion strains, locus YPR163C, strain tif3, stronger effect = lower value 1.02

Reference: PubChem BioAssay AID1159580 (chemical genetic matrix, 2015)
